# Measured values from the supplement of paper PMC10849652.
# Targets with a hit are over-represented here; the source holds about 7,900 in all. About 0.6% of all pairs of compound and target were hits. A number with no mark means an inactive call.
# How the values were obtained:
# Experiment in all cases: log2 fold change, soluble protein after heating vs DMSO (PISA); higher = thermal stabilisation; K562 cells, 10 uM, 30 min; active = over 0.2 and 3.5 SD of the protein, either way, in both replicates (recomputed)
# [1] = compound: CC1=C(C=C(C=C1)NC(=O)C2=CC(=CC=C2)C(C)(C)C#N)NC3=CC4=C(C=C3)N=CN(C4=O)C
# Procedure, shortened: (§1)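 For each measurement, 10 μM compound was applied for 30 min to K562 cells at 2×10^6 cells/mL. Aliquots were heated for 3 min across 48°C-58°C, pooled, and extracted in PBS with 0.5% NP-40 at 4°C; the supernatant after 21,000xg for 90 min was soluble protein. This was quantified by TMTpro 16plex LC-MS/MS with channel sums equalised, and thermal stability was reported relative to control samples from duplicates, on a log2 fold-change scale.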
# [2] = compound: CC1=C(C=C(C=C1)NC(=O)C2=CC(=CC=C2)N(C)C)NC(=O)C3=CC=C(C=C3)O
# Procedure, shortened: as §1
# [3] = compound: CC1=CC=C(C=C1)SC2=C3C=C(SC3=CN=C2)C(=O)N
# Procedure, shortened: as §1
# [4] = compound: CC1=NC(=CC=C1)C2=C(N=C(N2)C(C)(C)C)C3=CC4=NC=CN=C4C=C3
# Procedure, shortened: as §1
# Nexturastat A = compound: CCCCN(Cc1ccc(C(=O)NO)cc1)C(=O)Nc1ccccc1 [Nexturastat A]
# Procedure, shortened: as §1
# vemurafenib = compound: CCCS(=O)(=O)Nc1ccc(F)c(C(=O)c2c[nH]c3ncc(-c4ccc(Cl)cc4)cc23)c1F [vemurafenib]
# Procedure, shortened: as §1
# [5] = compound: CCCS(=O)(=O)Nc1ccc(F)c(C(=O)c2c[nH]c3ncc(Cl)cc23)c1F
# Procedure, shortened: as §1
# [6] = compound: CCCc1cc(C)[nH]c(=O)c1CNC(=O)c1cc(-c2ccnc(N3CCN(C)CC3)c2)cc2c1cnn2C(C)C
# Procedure, shortened: as §1
# givinostat = compound: CCN(CC)Cc1ccc2cc(COC(=O)Nc3ccc(C(=O)NO)cc3)ccc2c1 [givinostat]
# Procedure, shortened: as §1
# barasertib = compound: CCN(CCCOc1ccc2c(Nc3cc(CC(=O)Nc4cccc(F)c4)[nH]n3)ncnc2c1)CCOP(=O)(O)O [barasertib]
# Procedure, shortened: as §1
# [7] = compound: CC[C@@H]1C(=O)N(C)c2cnc(Nc3ccc(C(=O)NC4CCN(C)CC4)cc3OC)nc2N1C1CCCC1
# Procedure, shortened: as §1
# volasertib = compound: CC[C@@H]1C(=O)N(C)c2cnc(Nc3ccc(C(=O)N[C@H]4CC[C@H](N5CCN(CC6CC6)CC5)CC4)cc3OC)nc2N1C(C)C [volasertib]
# Procedure, shortened: as §1
# [8] = compound: CC[C@H](C)N1C=C(C2=C(C=C(C=C21)C3=CN=C(C=C3)N4CCNCC4)C(=O)NCC5=C(C=C(NC5=O)C)C)C
# Procedure, shortened: as §1
# epoxomicin = compound: CC[C@H](C)[C@@H](C(=O)N[C@@H]([C@@H](C)O)C(=O)N[C@@H](CC(C)C)C(=O)[C@]1(CO1)C)NC(=O)[C@H]([C@@H](C)CC)N(C)C(=O)C [epoxomicin]
# Procedure, shortened: as §1
# [9] = compound: CCn1c(C(=O)N(C2CC2)C2CC2)cc2c3c(ncn3C)c(Nc3cc(C)n(C)n3)nc21
# Procedure, shortened: as §1
# [10] = compound: CCn1cc(-c2ccnc3[nH]c(-c4cccc(CN(C)C)c4)cc23)c(-c2ccc(NC(=O)N(C)C)cc2)n1
# Procedure, shortened: as §1
# [11] = compound: CN(C)CC(=O)Nc1ccc2[nH]c(=O)c3ccccc3c2c1
# Procedure, shortened: as §1
# rosiglitazone = compound: CN(CCOC1=CC=C(C=C1)C[C@H]2C(=O)NC(=O)S2)C3=CC=CC=N3 (racemic) [rosiglitazone]
# Procedure, shortened: as §1
# [12] = compound: CN1C2=C(C3=C1C(=O)N(N=C3)CC4=CC(=CC=C4)N)SC(=C2)S(=O)C
# Procedure, shortened: as §1
# [13] = compound: CN1CCC(CNc2ccc3ncc(-c4cccc(OC(F)(F)F)c4)n3n2)CC1
# Procedure, shortened: as §1
# Chain of UniProt P60602 (P60602 whole entry, looked up): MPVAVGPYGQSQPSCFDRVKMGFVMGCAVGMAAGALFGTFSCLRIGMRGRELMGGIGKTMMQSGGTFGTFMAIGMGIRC
# Chain of UniProt O95486 (O95486 whole entry, looked up): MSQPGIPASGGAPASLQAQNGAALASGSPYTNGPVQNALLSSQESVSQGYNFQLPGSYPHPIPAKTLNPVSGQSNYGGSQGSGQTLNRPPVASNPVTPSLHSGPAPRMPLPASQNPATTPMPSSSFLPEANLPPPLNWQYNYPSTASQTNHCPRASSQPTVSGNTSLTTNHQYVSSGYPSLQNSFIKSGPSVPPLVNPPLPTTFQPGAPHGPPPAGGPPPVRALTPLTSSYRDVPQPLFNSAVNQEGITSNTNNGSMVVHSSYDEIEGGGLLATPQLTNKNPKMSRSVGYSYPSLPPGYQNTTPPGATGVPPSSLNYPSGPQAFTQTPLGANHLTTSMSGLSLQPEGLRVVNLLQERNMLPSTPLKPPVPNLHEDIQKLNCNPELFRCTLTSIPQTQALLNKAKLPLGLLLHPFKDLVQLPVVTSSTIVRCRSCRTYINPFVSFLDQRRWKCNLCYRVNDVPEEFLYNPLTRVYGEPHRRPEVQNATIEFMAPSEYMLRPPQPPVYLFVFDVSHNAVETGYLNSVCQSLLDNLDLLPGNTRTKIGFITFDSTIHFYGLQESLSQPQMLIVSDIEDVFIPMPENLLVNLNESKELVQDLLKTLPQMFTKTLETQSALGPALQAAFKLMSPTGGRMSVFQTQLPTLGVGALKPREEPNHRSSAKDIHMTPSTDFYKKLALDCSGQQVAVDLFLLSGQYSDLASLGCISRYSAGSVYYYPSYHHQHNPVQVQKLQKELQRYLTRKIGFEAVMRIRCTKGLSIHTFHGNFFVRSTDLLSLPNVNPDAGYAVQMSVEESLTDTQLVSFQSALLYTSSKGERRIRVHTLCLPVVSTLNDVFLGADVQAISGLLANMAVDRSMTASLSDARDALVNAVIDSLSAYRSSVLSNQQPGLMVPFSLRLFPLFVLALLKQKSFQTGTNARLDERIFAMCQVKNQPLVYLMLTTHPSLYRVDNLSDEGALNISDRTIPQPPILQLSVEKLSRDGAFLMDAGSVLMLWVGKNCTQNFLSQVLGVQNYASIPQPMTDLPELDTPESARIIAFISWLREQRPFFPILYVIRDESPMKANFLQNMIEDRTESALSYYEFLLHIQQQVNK
# Chain of UniProt Q9NPQ8 (Q9NPQ8 whole entry, looked up): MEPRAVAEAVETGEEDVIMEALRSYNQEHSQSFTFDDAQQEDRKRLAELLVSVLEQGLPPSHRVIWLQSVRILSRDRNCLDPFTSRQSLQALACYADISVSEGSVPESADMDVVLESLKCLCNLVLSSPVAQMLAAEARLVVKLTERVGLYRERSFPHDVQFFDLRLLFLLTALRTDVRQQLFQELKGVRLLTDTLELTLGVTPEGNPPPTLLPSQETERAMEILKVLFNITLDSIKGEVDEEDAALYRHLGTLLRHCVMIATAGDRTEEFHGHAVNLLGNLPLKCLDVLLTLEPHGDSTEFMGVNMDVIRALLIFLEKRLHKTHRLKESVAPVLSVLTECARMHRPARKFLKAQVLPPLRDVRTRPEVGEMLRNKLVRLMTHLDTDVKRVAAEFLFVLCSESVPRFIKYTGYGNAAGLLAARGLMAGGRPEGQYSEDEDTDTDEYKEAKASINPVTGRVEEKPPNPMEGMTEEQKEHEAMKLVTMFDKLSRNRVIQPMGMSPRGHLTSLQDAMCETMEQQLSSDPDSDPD
# Chain of UniProt P62070 (P62070 whole entry, looked up): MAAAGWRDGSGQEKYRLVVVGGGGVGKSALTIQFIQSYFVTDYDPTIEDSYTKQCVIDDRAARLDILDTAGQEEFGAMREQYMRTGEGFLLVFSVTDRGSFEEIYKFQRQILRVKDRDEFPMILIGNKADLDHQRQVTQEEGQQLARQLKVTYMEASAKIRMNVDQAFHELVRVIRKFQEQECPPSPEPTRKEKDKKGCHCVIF
# Chain of UniProt Q8TDY2 (Q8TDY2 whole entry, looked up): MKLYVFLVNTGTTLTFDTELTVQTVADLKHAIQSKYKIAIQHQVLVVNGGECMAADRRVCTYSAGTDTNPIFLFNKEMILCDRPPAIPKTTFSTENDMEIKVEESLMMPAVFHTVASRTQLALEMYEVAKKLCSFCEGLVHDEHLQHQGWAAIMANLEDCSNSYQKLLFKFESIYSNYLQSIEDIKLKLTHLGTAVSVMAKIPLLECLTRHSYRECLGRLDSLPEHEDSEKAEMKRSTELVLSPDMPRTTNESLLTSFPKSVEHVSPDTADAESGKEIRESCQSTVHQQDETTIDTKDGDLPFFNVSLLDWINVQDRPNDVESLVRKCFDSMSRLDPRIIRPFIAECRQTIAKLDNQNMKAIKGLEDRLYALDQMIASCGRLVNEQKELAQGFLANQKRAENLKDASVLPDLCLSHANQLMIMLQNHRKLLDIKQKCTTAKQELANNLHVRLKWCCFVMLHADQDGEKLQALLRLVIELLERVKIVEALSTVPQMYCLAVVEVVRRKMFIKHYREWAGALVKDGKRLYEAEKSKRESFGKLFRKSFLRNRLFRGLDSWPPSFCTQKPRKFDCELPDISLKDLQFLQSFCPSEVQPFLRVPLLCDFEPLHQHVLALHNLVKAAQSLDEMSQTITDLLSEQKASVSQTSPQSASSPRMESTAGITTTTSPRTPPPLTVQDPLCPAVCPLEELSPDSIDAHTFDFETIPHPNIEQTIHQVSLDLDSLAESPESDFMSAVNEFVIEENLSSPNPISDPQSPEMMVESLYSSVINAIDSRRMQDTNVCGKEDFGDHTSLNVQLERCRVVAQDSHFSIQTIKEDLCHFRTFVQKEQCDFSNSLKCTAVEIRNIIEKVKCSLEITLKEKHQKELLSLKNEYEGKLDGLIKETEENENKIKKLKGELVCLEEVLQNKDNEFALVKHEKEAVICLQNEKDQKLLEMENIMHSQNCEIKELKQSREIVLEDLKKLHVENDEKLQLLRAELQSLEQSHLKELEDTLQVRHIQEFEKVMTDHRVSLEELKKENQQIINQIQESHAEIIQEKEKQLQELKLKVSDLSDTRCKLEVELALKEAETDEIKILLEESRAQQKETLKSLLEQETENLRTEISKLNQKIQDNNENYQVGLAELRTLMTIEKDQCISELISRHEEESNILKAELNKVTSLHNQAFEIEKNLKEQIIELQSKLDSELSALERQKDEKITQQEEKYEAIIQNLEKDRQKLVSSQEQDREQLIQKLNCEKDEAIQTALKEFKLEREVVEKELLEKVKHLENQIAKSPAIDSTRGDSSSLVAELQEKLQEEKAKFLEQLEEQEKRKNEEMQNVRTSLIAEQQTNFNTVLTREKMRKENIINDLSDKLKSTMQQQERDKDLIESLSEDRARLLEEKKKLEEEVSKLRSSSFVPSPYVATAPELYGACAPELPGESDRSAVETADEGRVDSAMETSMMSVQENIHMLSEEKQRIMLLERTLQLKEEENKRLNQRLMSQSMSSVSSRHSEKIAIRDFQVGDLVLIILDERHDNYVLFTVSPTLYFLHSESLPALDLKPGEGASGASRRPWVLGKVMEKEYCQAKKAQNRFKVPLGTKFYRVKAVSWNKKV
# Chain of UniProt P49756 (P49756 whole entry, looked up): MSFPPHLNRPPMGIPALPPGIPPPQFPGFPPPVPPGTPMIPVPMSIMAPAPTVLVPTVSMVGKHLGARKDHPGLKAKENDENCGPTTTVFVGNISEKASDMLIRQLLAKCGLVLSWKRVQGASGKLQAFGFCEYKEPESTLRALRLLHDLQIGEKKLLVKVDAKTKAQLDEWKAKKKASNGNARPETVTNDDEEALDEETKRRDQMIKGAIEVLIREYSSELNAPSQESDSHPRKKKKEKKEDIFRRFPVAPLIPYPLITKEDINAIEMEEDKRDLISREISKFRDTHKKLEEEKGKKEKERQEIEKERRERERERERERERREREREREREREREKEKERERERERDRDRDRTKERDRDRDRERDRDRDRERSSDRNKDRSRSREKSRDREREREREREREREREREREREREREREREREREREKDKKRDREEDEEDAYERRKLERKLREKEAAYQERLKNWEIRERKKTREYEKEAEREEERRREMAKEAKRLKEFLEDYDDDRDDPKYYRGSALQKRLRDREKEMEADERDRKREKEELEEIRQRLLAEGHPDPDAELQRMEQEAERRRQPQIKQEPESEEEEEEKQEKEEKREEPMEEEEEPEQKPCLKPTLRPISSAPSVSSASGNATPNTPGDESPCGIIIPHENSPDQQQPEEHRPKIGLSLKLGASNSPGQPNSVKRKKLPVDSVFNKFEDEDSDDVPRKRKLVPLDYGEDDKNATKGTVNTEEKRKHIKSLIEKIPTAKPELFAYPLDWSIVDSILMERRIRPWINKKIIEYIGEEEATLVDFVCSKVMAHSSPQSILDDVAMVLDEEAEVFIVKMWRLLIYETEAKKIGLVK
# Chain of UniProt Q15758 (Q15758 whole entry, looked up): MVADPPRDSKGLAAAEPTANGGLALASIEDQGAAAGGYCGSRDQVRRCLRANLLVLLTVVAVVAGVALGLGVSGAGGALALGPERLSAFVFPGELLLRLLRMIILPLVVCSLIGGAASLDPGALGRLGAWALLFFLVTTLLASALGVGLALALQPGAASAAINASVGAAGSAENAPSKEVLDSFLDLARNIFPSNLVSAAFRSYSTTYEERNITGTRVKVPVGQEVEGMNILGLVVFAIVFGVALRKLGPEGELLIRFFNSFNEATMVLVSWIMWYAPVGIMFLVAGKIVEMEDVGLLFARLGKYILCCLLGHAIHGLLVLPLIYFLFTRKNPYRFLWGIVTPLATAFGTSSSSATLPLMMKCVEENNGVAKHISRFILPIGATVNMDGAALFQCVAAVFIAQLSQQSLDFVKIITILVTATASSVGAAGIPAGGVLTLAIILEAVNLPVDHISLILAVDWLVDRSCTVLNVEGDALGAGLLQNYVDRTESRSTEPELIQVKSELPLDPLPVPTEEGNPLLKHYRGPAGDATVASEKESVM
Target,log2 fold change [1],log2 fold change [2],log2 fold change [3],log2 fold change [4],log2 fold change (Nexturastat A),log2 fold change (vemurafenib),log2 fold change [5],log2 fold change [6],log2 fold change (givinostat),log2 fold change (barasertib),log2 fold change [7],log2 fold change (volasertib),log2 fold change [8],log2 fold change (epoxomicin),log2 fold change [9],log2 fold change [10],log2 fold change [11],log2 fold change (rosiglitazone),log2 fold change [12],log2 fold change [13]
RBM17 (UniProt Q96I25),-0.004,-0.036,0.057,0.012,0.007,0.068,0.118,0.013,0.028,0.043,-0.08,-0.422 (active),0.085,0.066,-0.271,-0.059,0.048,0.099,0.088,-0.037
SEC24A (UniProt O95486),0.025,-0.089,0,0.012,-0.04,0.023,0.051,0.08,0.072,0.006,-0.077,-0.253 (active),0.018,0.055,-0.05,0.003,0.065,0.051,-0.054,-0.029
SLC1A5 (UniProt Q15758),0.007,0.002,0.019,-0.01,-0.053,-0.006,0.012,-0.01,-0.022,-0.04,0.095,0.027,-0.043,-0.001,0.042,-0.014,-0.02,-0.009,-0.114,0.226 (active)
RPS19 (UniProt P39019),0.008,0.007,-0.054,-0.009,0.121,-0.07,-0.066,-0.039,0.013,-0.083,0.147,0.319,0.008,-0.115,0.041,0.091,-0.073,-0.063,0.147,0.121
RAP1GDS1 isoform 5 (UniProt P52306),-0.04,-0.035,0.073,0.042,-0.023,-0.014,0.174,0.016,0.047,0.019,-0.018,-0.27,0.077,0,0.01,-0.008,-0.017,0.072,-0.012,-0.002
RB1CC1 (UniProt Q8TDY2),-0.061,-0.005,0.025,-0.031,0.161,-0.022,-0.034,0.147,0.102,-0.008,0.051,-0.022,-0.086,0.063,-0.118,-0.07,-0.077,0.01,0.047,-0.116
RIC8A isoform 3 (UniProt Q9NPQ8),0.074,-0.051,0.024,0.023,0.198,0.028,0.085,0.111,0.028,0.073,-0.149,-0.526 (active),0.11,0.061,-0.009,0.036,0.011,0.095,-0.005,-0.186
RRAS2 isoform 4 (UniProt P62070),-0.016,-0.02,-0.009,-0.021,-0.015,0.011,-0.037,-0.034,-0.017,-0.049,0.061,0.124,-0.048,0.063,0.004,0.014,-0.013,0.019,-0.064,0.207 (active)
RPS13 (UniProt P62277),0.006,0.022,-0.044,-0.057,0.119,-0.144,-0.09,0.091,0.045,-0.101,0.219,0.567,0.035,-0.324,0.055,0.236,-0.066,-0.12,0.219,0.243
RDH13 (UniProt Q8NBN7),0.011,-0.082,0.045,0.078,-0.046,0.044,0.019,-0.01,-0.002,0.033,-0.154,-0.06,0.06,0.022,0.009,-0.058,0.051,0.013,-0.059,-0.318 (active)
RBM25 (UniProt P49756),-0.032,0.017,-0.007,-0.074,0.02,0.019,0,-0.093,0.202,0.035,0.024,-0.239,-0.019,0.015,-0.104,0.074,0.041,-0.019,0.086,-0.07
SAFB2 (UniProt Q14151),0.011,0.068,-0.024,0.011,0.203,-0.048,-0.038,0.097,-0.011,-0.029,0.018,0.118,-0.022,-0.246,-0.003,0.203,-0.061,-0.028,0.235,0.23
RBM22 (UniProt Q9NW64),-0.049,0.031,-0.056,-0.014,0.052,0.003,-0.004,-0.038,0.018,-0.006,-0.027,-0.3 (active),0.002,-0.009,-0.018,0.061,-0.058,0.005,0.011,-0.003
RPS20 isoform 2 (UniProt P60866),0.056,0.021,-0.049,-0.077,0.112,-0.117,-0.068,0.008,-0.032,-0.063,0.114,0.31,-0.009,-0.103,-0.02,0.065,-0.03,-0.037,0.091,0.063
RALGPS2 (UniProt Q86X27),,,,-0.234,1.06 (active),0.023,,-0.128,-0.147,-0.116,0.139,,,-0.247,0.145,-0.203,-0.059,-0.082,0.137,0.082
ROMO1 (UniProt P60602),0.087,-0.011,0.005,,-0.066,,-0.017,-0.082,-0.027,-0.036,0.033,0.01,-0.06,-0.178,0.024,-0.023,,-0.023,0.125,0.049
